Several values for one entry are separate records, joined by “and”; a condition that tells them apart may be missing. Equal entries are not always repeated. Screen size: about 230,000 compounds; about 3,600 (1.6%) were called active. Not shown: some 15% with an inconclusive outcome. Many of the other results were omitted from the sample, so actives are more common in it than they were. A number with no mark means an inactive call. The call rests on the fitted dose curve; in most records, active means well fitted inhibition curve with a large enough effect (not every such curve was filed as active); inconclusive means small, poorly fitted or top-dose-only effect, or another doubt; inactive means no such curve, though single readings can be large or run the other way.
Biological target: Lysine-specific demethylase 4E (Homo sapiens) (UniProt B2RXH2)
Sequence (B2RXH2 1-337 limits assumed): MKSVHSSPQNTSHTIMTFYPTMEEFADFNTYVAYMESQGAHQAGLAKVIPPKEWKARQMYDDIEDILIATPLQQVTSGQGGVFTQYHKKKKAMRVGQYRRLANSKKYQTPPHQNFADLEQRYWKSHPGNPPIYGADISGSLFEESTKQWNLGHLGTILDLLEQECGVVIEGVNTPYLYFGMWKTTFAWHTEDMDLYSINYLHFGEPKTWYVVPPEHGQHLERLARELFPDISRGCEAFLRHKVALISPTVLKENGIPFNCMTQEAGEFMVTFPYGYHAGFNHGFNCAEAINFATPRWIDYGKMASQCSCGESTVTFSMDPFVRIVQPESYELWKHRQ
Experiment: qHTS Assay for Inhibitors of Human Jumonji Domain Containing 2E (JMJD2E)
Settings: JMJD2E catalytic domain, FDH-coupled NADH fluorescence (FDH is formaldehyde dehydrogenase); series mostly up to 57.1 µM; activity change, negative = inhibition: at the top concentration
Further: nearly all actives have a fitted effect of over 50% in size.
Potency means the concentration at half of the fitted maximal effect.
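Wherever activity change, negative = inhibition is given: 0% = wells with enzyme and -100% = buffer wells without enzyme.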

| SMILES | activity change, negative = inhibition | Potency |
| --- | --- | --- |
| CC(C)CCNC(=O)C1CCC(CNc2c(N3CCC(C)CC3)c(=O)c2=O)CC1 (stereo unspecified) | 1.04% |  |
| Cc1c(C)c(C)c2[nH]c(=S)[nH]c2c1C | 5.54% |  |
| CN1CCN(C2=NCCO2)CC1 | 11.8% |  |
| Cc1nc2ccccc2n1CC(=O)N/N=C/c1cccnc1 | -7.57% |  |
| O=C1CCCC(O)=C1N=Nc1ccc(S(=O)(=O)N2CCOCC2)cc1 | -24.2% |  |
| Cc1ccc(C)c(SCc2nc3sc(C(=O)O)c(C)c3c(=O)[nH]2)c1 | -5.22% |  |
| Cc1cc(N2CCN(c3ccc(F)cc3)CC2)n2ncnc2n1 | 4.37% |  |
| CCOc1cccc(/C=N/N2C(=O)CSC2=S)c1O |  | 31.6 µM (active) |
| Cc1onc(C(=O)NN)c1-c1csc(COc2ccccc2)n1 | 33.8% |  |
| CC(C)C[C@@H](CC(=O)N[C@@H](CCC(=O)O)CC(=O)O)NC(=O)[C@@H]1CCCC[C@H]1NC(=O)C[C@@H](NC(=O)C[C@H](CO)NC(=O)[C@@H]1CCCC[C@H]1N)C(C)C | 6.67% |  |
| CCC1C(C#N)=C(SC)NC2=C1C(=O)CC(C)(C)C2 (stereo unspecified) |  | inactive |
| O=C(c1cccnc1)N(c1cc2sc(=O)oc2c2ccccc12)S(=O)(=O)c1ccccc1 |  | 14.1 µM (active) |
| O=C(CSc1nc2ccccc2o1)N/N=C/c1ccccc1C(=O)O | 4.12% |  |
| O=S(=O)(Nc1n[nH]c(C(F)(F)F)n1)c1ccccc1 | -3.67% |  |
| COc1cc(/C=C2/C(=O)NN(c3ccc(F)cc3)C2=O)cc([N+](=O)[O-])c1O | -19.9% |  |
| NC(=O)C1=C[C@H](c2csc3ccccc23)C[C@H](OCc2ccc(CO)cc2)O1 | -6.28% |  |
| O=C(NNC(=S)NC(=O)c1cn(-c2ccccc2)nc1-c1ccccc1)c1ccncc1 |  | 14.1 µM (active) |
| Nc1ccccc1SCc1cc([N+](=O)[O-])cc2c1OCOC2 | -7.45% |  |

| SMILES | activity change, negative = inhibition | Potency |
| --- | --- | --- |
| CC(C)C[C@@H](CC(=O)N[C@@H](CCC(=O)O)CC(=O)O)NC(=O)[C@@H]1CCCC[C@H]1NC(=O)C[C@@H](NC(=O)C[C@H](Cc1c[nH]c2ccccc12)NC(=O)[C@@H]1CCCC[C@H]1N)C(C)C |  | 15.8 µM (active) |
| CSc1ccccc1NC(=O)CN(C)CC(=O)Nc1cccc(Br)c1 | -20.7% |  |
| CC1CC(C)(C)n2c(O)c(N=NC(N)=S)c3cccc1c32 (stereo unspecified) | 8.14% |  |
| CCOC(=O)c1ccc(N=C2SC(C(=O)NC)CC(=O)N2CCc2ccccc2)cc1 (stereo unspecified) | -2.87% |  |
| Cc1noc(COc2ccccc2OCC(O)CNC(C)(C)C)n1 (stereo unspecified) | -6.31% |  |
| COC(=O)N(NC(=O)C(O)(C(C)C)C(C)C)c1ccccc1 | 2.87% |  |
| O=C(/C=C/Sc1ncn[nH]1)c1ccc(Cl)cc1 |  | 7.08 µM (active) |
| COc1ccc(CCC(=O)c2c(O)cc(OC3OC(CO)C(O)C(O)C3O[C@@H]3OC(C)C(O)C(O)C3O)cc2O)cc1O (stereo partly specified) | -3.34% |  |
| Cc1noc(C)c1COC(=O)COc1ccc(-c2ccccc2)cc1 | 7.05% |  |
| Cc1ccnc(SCC(N)=O)n1 | 0.789% |  |
| O=c1c(O)c(Br)ccc2c(Br)c(O)c(O)c(O)c12 |  | 7.08 µM (active) |
| O=C(Nc1ccc(Cl)cc1)Nc1ccc(C(=O)N2CCOCC2)cc1 | 4.19% |  |
| CCN(CC)CCN1C(=O)C(=O)/C(=C(/O)c2ccccc2)C1c1ccccc1F (stereo unspecified) | -9.65% |  |
| Nc1ccccc1SC(C[N+](=O)[O-])c1ccccc1 (stereo unspecified) |  | 6.31 µM (active) |
| Cc1c(CCOC(=O)c2cc([N+](=O)[O-])ccc2Cl)sc[n+]1CCCCS(=O)(=O)[O-] | 9.22% |  |
| CCOC(=O)/C(C#N)=C/c1ccc(N2CCCCC2)cc1 | -5.46% |  |
| N#C/C(=C\c1ccc(O)c(O)c1)C(=O)NCc1ccccc1 |  | 15.8 µM (active) and 20 µM (active) |
| Nc1nc(Nc2ccccc2)nc(NCCO)c1[N+](=O)[O-] | 0.417% |  |

From PubChem BioAssay AID2147 (National Center for Advancing Translational Sciences (NCATS), 2009)
